From PubChem BioAssay (Tox21) come the findings set out here.

Inconclusive results are not listed. The source made the active and inactive calls. Unless noted, calls come from the whole dose curve; as a rule, active = well fitted curve in the direction sought with a large enough effect in the repeat runs; inconclusive = weak or mixed curves; inactive = no such curve, though single readings can be large; an effect the other way counts as inactive or inconclusive.

Assay [1] is described as follows: qHTS assay to identify aromatase inhibitors - cell viability counter screen (AID 743084).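 Note: cells stimulated with testosterone during compound exposure; nearly all actives have a fitted effect of over 55% in size.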
Assay [2] deals with Aryl hydrocarbon receptor (Homo sapiens) (UniProt P35869). Put plainly: qHTS assay to identify small molecule that activate the aryl hydrocarbon receptor (AhR) signaling pathway (AID 743085).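 For activation: HG2L7.5c1 human HepG2 liver cells with stably integrated DRE-driven firefly reporter; series mostly up to about 70 µM.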 Note: nearly all actives have a fitted effect of over 15% in size. Note: potency is the fitted concentration of half-maximal effect. A digest of the protocol: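 Luminescence read-out: ONE-Glo reagent, 30 min at room temperature, in HG2L7.5c1 HepG2 reporter cells treated 24 h at 37C. Viability was measured beforehand by CellTiter-Fluor fluorescence after 30 min at 37C.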
Aryl hydrocarbon receptor (Homo sapiens), sequence (P35869 whole entry, looked up): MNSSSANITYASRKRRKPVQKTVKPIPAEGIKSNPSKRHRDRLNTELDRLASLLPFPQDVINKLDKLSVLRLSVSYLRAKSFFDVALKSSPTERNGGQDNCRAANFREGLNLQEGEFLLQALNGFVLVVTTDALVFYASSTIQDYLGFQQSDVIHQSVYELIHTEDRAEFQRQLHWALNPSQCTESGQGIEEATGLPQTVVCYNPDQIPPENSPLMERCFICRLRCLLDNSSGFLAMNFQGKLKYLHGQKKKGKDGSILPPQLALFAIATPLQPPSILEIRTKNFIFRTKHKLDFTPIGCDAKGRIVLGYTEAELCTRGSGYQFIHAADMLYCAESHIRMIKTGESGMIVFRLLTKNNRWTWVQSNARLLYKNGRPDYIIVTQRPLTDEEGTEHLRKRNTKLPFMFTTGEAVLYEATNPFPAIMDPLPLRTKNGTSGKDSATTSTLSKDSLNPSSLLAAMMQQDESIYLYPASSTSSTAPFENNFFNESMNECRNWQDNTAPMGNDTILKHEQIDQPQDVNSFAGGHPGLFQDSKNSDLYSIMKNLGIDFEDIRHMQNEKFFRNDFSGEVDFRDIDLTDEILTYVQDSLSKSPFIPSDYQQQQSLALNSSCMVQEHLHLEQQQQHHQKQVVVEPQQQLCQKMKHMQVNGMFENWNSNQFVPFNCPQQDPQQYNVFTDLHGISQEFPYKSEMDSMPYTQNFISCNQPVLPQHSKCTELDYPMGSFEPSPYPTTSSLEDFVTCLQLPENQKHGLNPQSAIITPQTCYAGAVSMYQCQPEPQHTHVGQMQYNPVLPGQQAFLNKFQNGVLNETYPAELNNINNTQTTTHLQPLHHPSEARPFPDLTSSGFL

A short description of assay [3]: qHTS assay to identify small molecule that activate the aryl hydrocarbon receptor (AhR) signaling pathway - cell viability counter screen (AID 743086).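 Note: HepG2 liver cells carrying the AhR DRE luciferase reporter; series mostly up to about 70 µM; nearly all actives have a fitted effect of over 45% in size.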 Put shortly: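 HepG2-AhR-luc (HG2L7.5c1) cells, 4000/well, treated 24 h at 37 C with compound; viability measured as CellTiter-Fluor fluorescence after 30 min in the same wells as the luciferase read.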
In assay [4] the target is Peroxisome proliferator-activated receptor gamma (Homo sapiens) (UniProt P37231). Description: qHTS assay to identify small molecule agonists of the peroxisome proliferator-activated receptor gamma (PPARg) signaling pathway (AID 743094; active = well fitted activation curve with a large enough effect in the signal ratio in the repeat runs, not every such curve was filed as active; the % refers to the signal ratio). Put shortly: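 Compounds dissolved in DMSO were added to PPARg UAS-bla HEK293H cells for 17 h at 37C, and reporter expression was quantified by fluorescence intensity after 1 h with LiveBLAzer B/G FRET substrate.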
Peroxisome proliferator-activated receptor gamma (Homo sapiens), sequence (P37231 whole entry, looked up): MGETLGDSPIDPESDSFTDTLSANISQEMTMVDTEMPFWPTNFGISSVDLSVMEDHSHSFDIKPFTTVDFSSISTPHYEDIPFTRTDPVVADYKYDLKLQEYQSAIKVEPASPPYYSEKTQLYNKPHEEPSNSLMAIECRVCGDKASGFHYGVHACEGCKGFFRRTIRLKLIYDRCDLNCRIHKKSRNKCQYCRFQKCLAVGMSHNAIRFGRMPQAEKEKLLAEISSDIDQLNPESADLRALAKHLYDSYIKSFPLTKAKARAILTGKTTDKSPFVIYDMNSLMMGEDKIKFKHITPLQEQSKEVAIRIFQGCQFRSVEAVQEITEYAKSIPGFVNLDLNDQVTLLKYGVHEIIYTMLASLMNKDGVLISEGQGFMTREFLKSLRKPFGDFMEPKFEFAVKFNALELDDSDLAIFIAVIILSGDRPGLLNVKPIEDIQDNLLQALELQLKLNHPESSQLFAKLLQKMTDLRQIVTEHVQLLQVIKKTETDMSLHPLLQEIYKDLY

For assay [5] the target is unchanged. Description: qHTS assay to identify small molecule antagonists of the peroxisome proliferator-activated receptor gamma (PPARg) signaling pathway (AID 743191; calls by dose curve; note: series mostly up to about 63 µM; nearly all actives have a fitted effect of over 30% in size). A digest of the protocol: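 GeneBLAzer PPARg UAS-bla HEK293H cells, 5 h post-plating, exposed to compounds 17 h at 37C. LiveBLAzer B/G FRET substrate added for 1 h at room temperature; beta-lactamase reporter read by fluorescence intensity.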

Assay [6] can be described thus: qHTS assay to identify small molecule antagonists of the peroxisome proliferator-activated receptor gamma (PPARg) signaling pathway - cell viability counter screen (AID 743194). Note: nearly all actives have a fitted effect of over 55% in size. The note with it: Potency: co-treated with 50 nM rosiglitazone. Put shortly: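 Cytotoxicity counter screen in PPARg-bla HEK293H cells, same wells as reporter assay. Compounds plus 50 nM rosiglitazone (final) for 17 h at 37 C, then viability read by CellTiter-Glo luminescence.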

Assay [7] in a line: qHTS assay for small molecule agonists of the antioxidant response element (ARE) signaling pathway - cell viability counter screen (AID 743203; calls by dose curve; note: nearly all actives have a fitted effect of over 55% in size). Put shortly:
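Following 16 hrs of compound treatment at 37C, HepG2 cells with an ARE-controlled beta-lactamase gene were lysed with CellTiter-Glo. Luminescence was read after 30 min at room temperature.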

Assay [8] in a line: qHTS assay for small molecule activators of the heat shock response signaling pathway - cell viability counter screen (AID 743209). Note: nearly all actives have a fitted effect of over 50% in size. Put shortly:
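Readout: CellTiter-Glo luminescence, 30 min at room temperature. System: HSE-bla HeLa cells, 1500/well, plated overnight. Treatment: compounds in DMSO, 5 h at 37 C.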

Assay [9] can be described thus: qHTS assay for small molecule activators of the heat shock response signaling pathway (AID 743210; active = well fitted activation curve with a large enough effect in the signal ratio in the repeat runs, with a control signal flat, not every such curve was filed as active; the % refers to the signal ratio;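 note: HeLa cells with beta-lactamase reporter driven by heat shock elements; series mostly up to about 63 µM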). Put shortly: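 Quantitative high-throughput format using an engineered HeLa line in which heat shock response elements drive beta-lactamase; after 5 h with compound, cells received a B/G FRET substrate and fluorescence was read.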
The nature of assay [10]: qHTS assay to identify small molecule agonists of the peroxisome proliferator-activated receptor delta (PPARd) signaling pathway - cell viability counter screen (AID 743211). Note: nearly all actives have a fitted effect of over 55% in size. Put shortly: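 Read-out: CellTiter-Glo luminescence, 30 min RT, measured in the same wells as the beta-lactamase reporter. Cells: GeneBLAzer PPAR delta UAS-bla HEK293H, 3000 cells/well, compound exposure 17 h at 37C.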

The target in assay [11] is Peroxisome proliferator-activated receptor delta (Homo sapiens) (UniProt Q03181). Put plainly: qHTS assay to identify small molecule agonists of the peroxisome proliferator-activated receptor delta (PPARd) signaling pathway (AID 743212; calls by dose curve). Put shortly:
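Quantitative high-throughput agonist screen in a HEK293H beta-lactamase reporter line under UAS control. Compounds in DMSO, at 37 C. Fluorescence read after 2 h with FRET substrate at room temperature.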

Assay [12] can be described thus: qHTS assay to identify small molecule antagonists of the peroxisome proliferator-activated receptor delta (PPARd) signaling pathway - cell viability counter screen (AID 743213). Note: nearly all actives have a fitted effect of over 50% in size. Put shortly: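 PPARd-bla HEK293H cells (3000/well) got compound plus 300 nM L165041 agonist for 17 h at 37 C. Viability in the same wells came from CellTiter-Glo luminescence after 30 min at room temperature.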

The target in assay [13] is Peroxisome proliferator-activated receptor delta (Homo sapiens) (UniProt Q03181). Put plainly: qHTS assay to identify small molecule antagonists of the peroxisome proliferator-activated receptor delta (PPARd) signaling pathway (AID 743215; active = well fitted inhibition curve with a large enough effect in the signal ratio in the repeat runs, not every such curve was filed as active; the % refers to the signal ratio;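 note: cells stimulated with agonist L165041 at 300 nM final during compound exposure; series mostly up to about 62 µM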). Put shortly: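 HEK293H UAS-bla, PPARd; agonist L165041 300 nM final with cpd in DMSO; 37 C 17 h; FRET substrate, RT 2 h; fluorescence intensity.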
Peroxisome proliferator-activated receptor delta (Homo sapiens), sequence (Q03181 whole entry, looked up): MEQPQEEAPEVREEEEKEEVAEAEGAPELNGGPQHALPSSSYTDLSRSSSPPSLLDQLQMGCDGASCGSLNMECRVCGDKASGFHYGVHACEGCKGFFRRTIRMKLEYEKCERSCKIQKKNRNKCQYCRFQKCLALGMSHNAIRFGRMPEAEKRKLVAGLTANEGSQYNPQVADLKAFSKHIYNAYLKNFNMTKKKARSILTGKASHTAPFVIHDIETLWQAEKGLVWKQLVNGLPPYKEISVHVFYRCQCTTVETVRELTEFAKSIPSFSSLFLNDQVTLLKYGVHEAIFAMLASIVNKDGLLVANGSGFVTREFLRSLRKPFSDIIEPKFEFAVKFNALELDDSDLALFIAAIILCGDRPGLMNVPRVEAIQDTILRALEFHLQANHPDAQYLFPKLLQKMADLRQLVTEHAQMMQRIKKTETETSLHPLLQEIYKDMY

In assay [14] the target is Bile acid receptor (Homo sapiens) (UniProt Q96RI1). Description: qHTS assay to identify small molecule antagonists of the farnesoid-X-receptor (FXR) signaling pathway (AID 743217; active = well fitted inhibition curve with a large enough effect in the signal ratio in the repeat runs, not every such curve was filed as active; the % refers to the signal ratio). A digest of the protocol: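 GeneBLAzer FXR-UAS-bla HEK 293T, CDCA-stimulated (50 uM final). Compound treatment 16 h, 37 °C. Detection: beta-lactamase cleavage of B/G FRET substrate, fluorescence.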
Bile acid receptor (Homo sapiens), sequence (Q96RI1 whole entry, looked up): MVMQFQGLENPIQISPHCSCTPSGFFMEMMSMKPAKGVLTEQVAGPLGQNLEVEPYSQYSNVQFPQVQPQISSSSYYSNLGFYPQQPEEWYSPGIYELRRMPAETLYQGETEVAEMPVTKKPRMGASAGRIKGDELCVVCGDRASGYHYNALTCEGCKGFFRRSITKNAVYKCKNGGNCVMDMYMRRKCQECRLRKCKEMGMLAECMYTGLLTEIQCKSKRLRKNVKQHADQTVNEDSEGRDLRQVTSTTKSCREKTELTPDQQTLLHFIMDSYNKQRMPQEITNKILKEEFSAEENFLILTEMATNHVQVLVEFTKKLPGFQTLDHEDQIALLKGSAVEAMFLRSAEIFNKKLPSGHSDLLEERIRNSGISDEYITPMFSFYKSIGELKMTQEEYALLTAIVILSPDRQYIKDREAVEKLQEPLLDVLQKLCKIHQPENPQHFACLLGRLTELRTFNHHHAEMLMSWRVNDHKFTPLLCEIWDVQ

A short description of assay [15]: qHTS assay to identify small molecule agonists of the farnesoid-X-receptor (FXR) signaling pathway - cell viability counter screen (AID 743218). Note: nearly all actives have a fitted effect of over 45% in size. Put shortly:
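Parallel cytotoxicity test: compound-treated (16 h, 37 C) HEK 293T FXR-bla reporter cells were lysed with CellTiter-Glo and luminescence recorded.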

Assay [16] in a line: qHTS assay to identify small molecule antagonists of the farnesoid-X-receptor (FXR) signaling pathway - cell viability counter screen (AID 743221; active = well fitted cell-killing curve with a large enough effect in the repeat runs, not every such curve was filed as active; note: nearly all actives have a fitted effect of over 50% in size). A digest of the protocol:
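HEK 293T FXR-bla cells, 5 h pre-incubation; compound + CDCA 50 uM final, 16 h, 37 C; beta-lactamase FRET read first, then CellTiter-Glo luminescence, 30 min RT.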

In assay [17] the target is Vitamin D3 receptor (Homo sapiens) (UniProt P11473). Description: qHTS assay to identify small molecule agonists of the vitamin D receptor (VDR) signaling pathway (AID 743222; calls by dose curve). A digest of the protocol:
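In VDR-bla cells, compound-induced beta-lactamase expression is quantified by FRET substrate fluorescence. Treatment lasts 16 h at 37C; substrate develops 2 h at room temperature.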

The target is the same in assay [18]. Put plainly: qHTS assay to identify small molecule antagonists of the vitamin D receptor (VDR) signaling pathway (AID 743223; active = well fitted inhibition curve with a large enough effect in the signal ratio in the repeat runs, not every such curve was filed as active; the % refers to the signal ratio). Put shortly:
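Beta-lactamase reporter read-out: FRET substrate fluorescence after 2 h at room temperature, following 16 h exposure of VDR-bla cells to test compound plus 3 nM (final) 1alpha,25-dihydroxyvitamin D3 agonist at 37C.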

Assay [19] in a line: qHTS assay for small molecule agonists of the antioxidant response element (ARE) signaling pathway (AID 743202; active = well fitted activation curve with a large enough effect in the signal ratio in the repeat runs, not every such curve was filed as active; the % refers to the signal ratio). A digest of the protocol:
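Agonist mode reporter screen: HepG2 cells with ARE-controlled beta-lactamase are incubated with test compounds for 16 h at 37 C, and beta-lactamase activity is measured as fluorescence of cleaved B/G FRET substrate.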

The target in assay [20] is Bile acid receptor (Homo sapiens) (UniProt Q96RI1). Description: qHTS assay to identify small molecule agonists of the farnesoid-X-receptor (FXR) signaling pathway (AID 743220; active = well fitted activation curve with a large enough effect in the signal ratio in the repeat runs, not every such curve was filed as active; the % refers to the signal ratio). A digest of the protocol: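 Beta-lactamase reporter under UAS control in GeneBLAzer FXR HEK 293T cells (5000/well) measured with LiveBLAzer FRET substrate after 2 h at room temperature. Compound exposure lasted 16 h at 37C.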

Vitamin D3 receptor (Homo sapiens), sequence (P11473 whole entry, looked up): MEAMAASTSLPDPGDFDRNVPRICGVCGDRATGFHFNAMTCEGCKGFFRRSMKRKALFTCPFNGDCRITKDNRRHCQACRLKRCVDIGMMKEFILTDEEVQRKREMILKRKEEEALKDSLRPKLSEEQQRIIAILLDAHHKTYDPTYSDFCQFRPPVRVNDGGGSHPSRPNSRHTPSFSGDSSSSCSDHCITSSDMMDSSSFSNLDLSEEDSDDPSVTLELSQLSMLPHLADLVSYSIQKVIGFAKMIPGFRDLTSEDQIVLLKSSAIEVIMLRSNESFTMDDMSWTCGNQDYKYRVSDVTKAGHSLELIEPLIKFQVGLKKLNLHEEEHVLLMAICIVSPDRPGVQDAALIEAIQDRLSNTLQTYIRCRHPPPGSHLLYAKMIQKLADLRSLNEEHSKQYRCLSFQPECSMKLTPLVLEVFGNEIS

On to `Nc1n[nH]c(N)n1`, for which the Potency result in assay [1], in assay [2], in assay [5], in assay [6], in assay [7] and in assay [8] was “inactive” throughout. The Potency result in assay [10], in assay [14] and in assay [15] was “inactive” in each case. Besides, the outcome in assay [3], in assay [4], in assay [9], in assay [11], in assay [12] and in [13] was inactive. The molecule was classed as inactive in assay [16], in assay [17] and in assay [18].

On to `CCOP(=O)(OCC)OP(=O)(OCC)OCC`, for which the Potency entry in [1], in assay [2], in [5], in assay [6], in assay [19] and in assay [7] was “inactive” in each case. Further, the Potency entry in assay [8], in [10], in assay [14] and in [15] was “inactive” in each case. The call in [3], in assay [4], in [9], in assay [11], in assay [12] and in assay [13] was inactive. Further, the outcome in [20], in [16] and in assay [17] was inactive.

On to `O=[N+]([O-])c1cccc2cccnc12`, for which the Potency result in [1], in [5], in assay [6], in assay [7], in assay [8] and in [10] was “inactive” throughout. The Potency result in assay [14] is “inactive”. Besides, in assay [2], the Potency was 35.3 µM (active). The result in [3], in assay [4], in assay [9], in assay [11], in assay [12] and in assay [16] was inactive. Besides, the molecule was classed as inactive in assay [17] and in assay [18].

As to `CC(Cl)(Cl)[N+](=O)[O-]`, the Potency result in [1], in assay [2], in [5], in assay [6], in assay [19] and in [7] was “inactive” throughout. In addition, the Potency result in assay [8], in assay [10] and in assay [15] was “inactive” in each case. Further, the call in assay [3], in assay [4], in assay [9], in [11], in assay [12] and in assay [13] was inactive. The molecule was called inactive in assay [16], in assay [17] and in assay [18].

On to `O=C1OC(=O)C2C1C1(Cl)C(Cl)=C(Cl)C2(Cl)C1(Cl)Cl` (centres undefined), for which the Potency entry in assay [1], in assay [2], in [5], in [6], in [19] and in [7] was “inactive” each time. Moreover, the Potency entry in assay [8], in assay [10], in assay [14] and in assay [15] was “inactive” each time. Moreover, the molecule was called inactive in assay [3], in [4], in [9], in assay [11], in assay [12] and in assay [16]. Besides, the molecule was called inactive in assay [17].

On to `OC(Cn1cncn1)(c1ccc(F)cc1)c1ccccc1F` (centres undefined), for which the Potency result in [1], in assay [2], in assay [5], in [6], in assay [19] and in assay [7] was “inactive” in each case. The Potency entry in assay [8], in [10] and in assay [15] was “inactive” in each case. For the same molecule, the molecule was classed as inactive in [3], in [4], in assay [9], in assay [11], in [12] and in assay [13]. Further, the molecule was classed as inactive in assay [16], in assay [17] and in assay [18].

With `ClC(Br)Br`, the Potency result in [1], in assay [2], in assay [5], in assay [6], in [19] and in [7] was “inactive” each time. Also, the Potency entry in assay [8], in assay [10], in [14] and in [15] was “inactive” each time. Further, the molecule was called inactive in assay [3], in [4], in [9], in [12], in [13] and in assay [20]. Besides, the result in assay [16] was inactive.

As for `Clc1cccc(N2CCNCC2)c1`, the Potency entry in assay [1], in assay [2], in assay [5], in [6], in [7] and in assay [8] was “inactive” in each case. Further, the Potency entry in assay [10], in [14] and in [15] was “inactive” throughout. For the same molecule, the result in assay [3], in assay [4], in assay [9], in assay [11], in [12] and in [16] was inactive. Also, in assay [17], the outcome was inactive.
